Over roughly 33,000 sequences, “e-score” has its median near -0.037; the highest 2% begin near 0.34. For the sample, the highest values were picked, then their nearest neighbours and some sequences at random.

The target of the experiment is T1, GST-Rok (full length) (Bacillus subtilis subsp. subtilis str. …, UniProt O34857 1-191).
T1 sequence: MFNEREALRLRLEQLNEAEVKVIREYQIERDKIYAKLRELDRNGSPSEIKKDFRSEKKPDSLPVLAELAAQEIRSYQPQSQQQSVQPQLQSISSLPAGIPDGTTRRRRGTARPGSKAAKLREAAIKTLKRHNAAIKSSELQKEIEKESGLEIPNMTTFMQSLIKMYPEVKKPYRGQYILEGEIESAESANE
Put plainly: protein binding microarray; Rok is a gene silencer of Bacillus subtilis; high values mean tight binding. The settings on record: protein: recombinant; tags: GST (pTH5325, pDEST15-Magic modified); dsDNA, one strand shown. The essentials:
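Every oligonucleotide joins a 25-mer constant primer to a 35-mer variable part drawn from a de Bruijn sequence of order 10, so each non-palindromic 8-mer appears at least 32 times and each palindromic 8-mer 16 times. The preference for every 8-mer is reported as a unitless, rank-based enrichment score (E-score). This score spans 0.5 for the most favored 8-mer to −0.5 for the most disfavored.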
Regarding GAGTACGA, the binding signal was 0.0148 E-score.

With ACATGTTG, the binding signal was found to be -0.0393 E-score.

On to AACATTAA, for which the binding signal came to 0.133 E-score.

Consider AAGTCCGC, for which the binding signal was -0.0838 E-score.

As for ACTAATAG, the binding signal turned out to be 0.227 E-score.

Consider CTAGGTGA, for which the binding signal came out at -0.041 E-score.

ACGGAGCG: the binding signal was -0.13 E-score.

For ATTGTTTC, the binding signal was 0.228 E-score.

Take AAGTTTGA: the binding signal was -0.0342 E-score.

In the case of ATATATCC, the binding signal stood at 0.18 E-score.

Consider CTCGAAAG, for which the binding signal was -0.0828 E-score.

Turning to GAAATGCA, the binding signal is -0.095 E-score.

Regarding TTATTAAA, the binding signal is 0.168 E-score.

On to AGATTCGG, for which the binding signal was found to be 0.0606 E-score.

As to ATCTAGCC, the binding signal was 0.178 E-score.

For GAGCTCAC, the binding signal is -0.145 E-score.

As for TTAGAAAA, the binding signal was 0.185 E-score.

Regarding ATATATGG, the binding signal turned out to be 0.299 E-score.

For GTGGCCAC, the binding signal turned out to be -0.123 E-score.

For the sequence GTCAACAA, the binding signal turned out to be 0.0786 E-score.

On to CCTCGATA, for which the binding signal is -0.188 E-score.

For GAAATCTA, the binding signal was 0.345 E-score.

With GAAATGTC, the binding signal was 0.126 E-score.

On to ACTAGTTA, for which the binding signal came to 0.44 E-score.

ATTACCTC: the binding signal was determined as 0.167 E-score.

As to CAGTAGAA, the binding signal turned out to be 0.391 E-score.

As for ATGGTTAC, the binding signal turned out to be -0.167 E-score.

Regarding TGGTAGAA, the binding signal was 0.468 E-score.

For AATGTATC, the binding signal amounted to 0.224 E-score.

Regarding CGATCTAA, the binding signal is -0.00615 E-score.

Regarding CTAGTTCA, the binding signal was found to be 0.152 E-score.

On to AGACTGAA, for which the binding signal is 0.0238 E-score.

Turning to AGTAGCGA, the binding signal turned out to be 0.181 E-score.

As for TTATACAA, the binding signal was 0.294 E-score.

TATCGATA: the binding signal is 0.376 E-score.

GTCGTTTA: the binding signal was 0.0636 E-score.

AGTTTCTC: the binding signal turned out to be 0.274 E-score.

For the sequence CGTGGTAG, the binding signal came to 0.295 E-score.

Consider AGCGGTAG, for which the binding signal stood at 0.34 E-score.

In the case of AACGCCTA, the binding signal was -0.101 E-score.

With CAGAATAG, the binding signal was 0.106 E-score.

GAGTGAAA: the binding signal came to -0.103 E-score.

On to AAGCTTCC, for which the binding signal worked out at -0.103 E-score.

In the case of ACAAACTA, the binding signal was found to be 0.383 E-score.

AGCTATCA: the binding signal was determined as 0.336 E-score.

AAAATATC: the binding signal worked out at 0.275 E-score.

GCAATTTA: the binding signal is 0.279 E-score.

As for GCTATACA, the binding signal is 0.201 E-score.

As for CCTATAAA, the binding signal was 0.298 E-score.

Consider TGCTTGAA, for which the binding signal worked out at -0.0266 E-score.

For AAATTATA, the binding signal is 0.413 E-score.

Regarding ATATAGCC, the binding signal was -0.000533 E-score.

Regarding GGTACTAA, the binding signal is 0.138 E-score.

With TATAGAAA, the binding signal was 0.363 E-score.

Take AATACTGT: the binding signal amounted to 0.171 E-score.

GGAAACGA: the binding signal is -0.156 E-score.

Consider CATGGTAG, for which the binding signal was 0.168 E-score.

Turning to CATACTCC, the binding signal amounted to -0.0183 E-score.

CTAACATA: the binding signal is 0.186 E-score.

On to GTTATACA, for which the binding signal is 0.213 E-score.

As for CACCTAAC, the binding signal is 0.06 E-score.

Take GGGATTGA: the binding signal turned out to be -0.112 E-score.

ATTGTACG: the binding signal came out at 0.266 E-score.

On to CCTCCAAC, for which the binding signal was -0.135 E-score.

On to TGGCGCAA, for which the binding signal was -0.0245 E-score.

On to GGAAAATA, for which the binding signal is 0.37 E-score.

Turning to TGCATTAA, the binding signal is 0.25 E-score.

AAAACTAT: the binding signal came to 0.433 E-score.

For the sequence CGGTAATC, the binding signal is -0.0198 E-score.

In the case of CCGGTATA, the binding signal stood at -0.0189 E-score.

Turning to AAGTTTTG, the binding signal was 0.00498 E-score.

As for CAGAACTA, the binding signal is 0.301 E-score.

Consider AATCTACA, for which the binding signal was 0.326 E-score.

As to ACAAGTAA, the binding signal turned out to be 0.185 E-score.

ACCTTGGA: the binding signal is -0.145 E-score.

For ATATTCTC, the binding signal was determined as 0.277 E-score.

In the case of ACAACTAC, the binding signal worked out at 0.311 E-score.

Turning to GATATCTA, the binding signal worked out at 0.4 E-score.

As for GCAAGTAA, the binding signal is -0.0735 E-score.

As to GAACCAGC, the binding signal is -0.148 E-score.

For the sequence ATAGTATG, the binding signal came out at 0.359 E-score.

Take CAATAGTG: the binding signal came out at 0.287 E-score.

Turning to AGCTTACG, the binding signal is -0.0197 E-score.

For CGGTAGAA, the binding signal came out at 0.417 E-score.

In the case of CGAAGAAA, the binding signal worked out at 0.195 E-score.

In the case of GATTACTA, the binding signal was 0.2 E-score.

For AGGCACTG, the binding signal was -0.0252 E-score.

As for CATAAAGA, the binding signal was 0.0223 E-score.

For the sequence TAAAATTA, the binding signal was 0.199 E-score.

In the case of CATATATC, the binding signal was 0.25 E-score.

Take CGATTATA: the binding signal is 0.215 E-score.

For the sequence AGATATAC, the binding signal stood at 0.238 E-score.

Take GCCCACTA: the binding signal is 0.00538 E-score.

For GAAACTAC, the binding signal amounted to 0.469 E-score.

Regarding AATACAGA, the binding signal was determined as 0.0991 E-score.

For CTATATAA, the binding signal worked out at 0.345 E-score.

Regarding CAAAATAA, the binding signal amounted to 0.0897 E-score.

Regarding CCTGGCGA, the binding signal was -0.199 E-score.

AAATACAC: the binding signal came to 0.216 E-score.

For the sequence CTATCTTC, the binding signal was determined as 0.11 E-score.

As to ATACTATA, the binding signal was 0.396 E-score.

As to CCTAGTAG, the binding signal is 0.233 E-score.

On to GATAGCGA, for which the binding signal is 0.106 E-score.

CATACTTC: the binding signal came to 0.191 E-score.

As to GACTTATA, the binding signal is 0.257 E-score.

Consider ATAGGAAG, for which the binding signal was 0.0173 E-score.

Regarding AGTGCGTC, the binding signal was determined as 0.0828 E-score.

In the case of GGATTCAC, the binding signal worked out at -0.0831 E-score.

AAACTAGG: the binding signal was 0.252 E-score.

ACAGTTAC: the binding signal was 0.278 E-score.

As to GGTATATA, the binding signal came out at 0.386 E-score.

As for AATTAAAC, the binding signal was 0.0743 E-score.

CATATGTC: the binding signal came to -0.0495 E-score.

In the case of CTATAAGA, the binding signal came out at 0.244 E-score.

Consider GAAGTTAA, for which the binding signal is 0.277 E-score.

As for ACACACCG, the binding signal was 0.0452 E-score.

Consider CCTATGAA, for which the binding signal was determined as -0.0665 E-score.

Take AATATACT: the binding signal turned out to be 0.395 E-score.

Turning to CAGATTAG, the binding signal came to 0.083 E-score.

In the case of CCTATATA, the binding signal is 0.123 E-score.

With ACGTAAAG, the binding signal amounted to 0.0236 E-score.

For the sequence ACTATTAA, the binding signal was 0.289 E-score.

As to ACATAGTA, the binding signal was found to be 0.306 E-score.

With GCGAGAAA, the binding signal came to -0.035 E-score.

Consider ACGACCGC, for which the binding signal is 0.0315 E-score.

Take GTCTATCA: the binding signal is -0.00992 E-score.

As to AATCTACT, the binding signal amounted to 0.432 E-score.

Regarding ATACTACA, the binding signal was found to be 0.408 E-score.

On to CATACTAA, for which the binding signal is 0.125 E-score.

Take GTAAATAA: the binding signal was 0.234 E-score.

Turning to ATCTACAC, the binding signal was 0.348 E-score.

As for CAGTATAA, the binding signal was 0.312 E-score.

In the case of ATTAGATA, the binding signal amounted to 0.367 E-score.

CCGGTCAC: the binding signal is -0.153 E-score.

Turning to GCAGTAGC, the binding signal is -0.0296 E-score.

For the sequence CAGGCATG, the binding signal came to -0.176 E-score.

As for AACAGTAA, the binding signal was found to be 0.294 E-score.

In the case of GTGTATTA, the binding signal stood at 0.205 E-score.

Turning to ATGATATG, the binding signal turned out to be 0.172 E-score.

On to AATATATA, for which the binding signal was 0.469 E-score.

In the case of GATTATAC, the binding signal is 0.217 E-score.

With TAGCGGAA, the binding signal is 0.245 E-score.

Consider AAGAATAA, for which the binding signal came out at 0.183 E-score.

As to GACTAAAA, the binding signal turned out to be 0.123 E-score.

For the sequence CATATATA, the binding signal stood at 0.38 E-score.

ACCGTCGA: the binding signal is 0.0177 E-score.

Take CACAAATA: the binding signal turned out to be 0.35 E-score.

Consider ATAGAGAG, for which the binding signal was found to be -0.0418 E-score.

Turning to ATAATAAC, the binding signal came out at 0.312 E-score.

Take ATAATACC: the binding signal was 0.174 E-score.

With CCCAGCGC, the binding signal is -0.157 E-score.

For the sequence CGCCCTAC, the binding signal is -0.152 E-score.

As to ACCAGCCG, the binding signal was 0.0494 E-score.

On to AGATAGTG, for which the binding signal was 0.199 E-score.

Regarding CACATCGC, the binding signal worked out at -0.127 E-score.

On to CATATGCA, for which the binding signal was found to be 0.117 E-score.

Turning to CTTTCTAC, the binding signal was found to be 0.444 E-score.

As to ACTGTCAC, the binding signal is 0.011 E-score.

With CAGTTTTC, the binding signal came to 0.0134 E-score.

On to AGTATCTC, for which the binding signal was found to be 0.238 E-score.

In the case of CCAGACGG, the binding signal is -0.108 E-score.

Regarding GTTGTATA, the binding signal was determined as 0.348 E-score.

As to ACTACCAT, the binding signal worked out at 0.352 E-score.

With ACAAATTG, the binding signal is -0.0361 E-score.

On to AACGTTAT, for which the binding signal came to 0.216 E-score.

In the case of CGAACTAC, the binding signal came to 0.358 E-score.

On to CATTTCTA, for which the binding signal was 0.288 E-score.

Regarding AGATATCT, the binding signal was found to be 0.399 E-score.

Consider CTAGCTTA, for which the binding signal turned out to be 0.26 E-score.

As for GAATAATA, the binding signal came out at 0.271 E-score.

For the sequence GTACCATA, the binding signal came to 0.339 E-score.

As for AATCTAAT, the binding signal came out at 0.263 E-score.
